Assay outcomes (PubChem)
The list is not random: actives were taken first. Their share in the collection is about 1.2%.
TLR4 MyD88 comp: blocks binding of human TLR4 to MyD88. HeLa CL3-4 TLR4/MyD88 BLA complementation, FRET ratio. O00206+Q99836. 0.18% of 200,000 active. inhibition, % at 8.4 µM. AID 861; in the data active means inhibition above about 25%;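 further: 0% = vehicle and 100% = reference inhibitor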
TLR9-MyD88 inh: blocks human TLR9 binding to MyD88 | Q9NR96+Q99836 | CHO BLA complementation TLR9-MyD88, CCF4 FRET ratio | inhibition, % at 4.98 µM | 0.21% of 340,000 active;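 active means inhibition above the mean over all tested compounds plus 3 SD, cut at about 21% in these data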;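 further: 0% = DMSO only wells and 100% = clavulanate BLA inhibitor control wells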
NOD2 RIPK2 PPI: inhibitors of human NOD2-RIPK2 interaction; inhibition, % at 4.98 µM; AID 624267; CHO BLA complementation NOD2-RIPK2, CCF4 ratio; 0.38% of 360,000 active; O43353; in the data active means inhibition above about 21%;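 further: 0% = vehicle only and 100% = reference blocker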
Target sequence (O43353 whole entry, looked up): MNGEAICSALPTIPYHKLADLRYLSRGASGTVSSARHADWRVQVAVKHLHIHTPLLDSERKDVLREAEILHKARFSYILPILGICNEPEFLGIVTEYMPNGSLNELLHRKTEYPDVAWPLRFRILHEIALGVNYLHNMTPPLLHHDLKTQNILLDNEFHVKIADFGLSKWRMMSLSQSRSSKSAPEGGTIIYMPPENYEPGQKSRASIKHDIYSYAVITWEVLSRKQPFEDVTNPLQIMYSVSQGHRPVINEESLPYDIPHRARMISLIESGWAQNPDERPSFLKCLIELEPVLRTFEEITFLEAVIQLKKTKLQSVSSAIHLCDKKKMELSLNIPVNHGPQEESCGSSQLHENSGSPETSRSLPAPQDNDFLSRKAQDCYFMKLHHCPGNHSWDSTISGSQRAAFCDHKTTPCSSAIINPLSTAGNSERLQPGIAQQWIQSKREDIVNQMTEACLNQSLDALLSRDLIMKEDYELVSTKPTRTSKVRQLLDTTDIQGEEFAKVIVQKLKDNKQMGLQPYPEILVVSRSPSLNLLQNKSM
ABHD5-PLIN5 inh: blocks binding of human ABHD5 to perilipin-5. Q00G26+Q8WTS1. Split G. princeps luciferase complementation, luminescence, 4 h. inhibition, % at 4 µM. 0.78% of 360,000 active. AID 602281;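 active means inhibition above the mean inhibition across every tested compound plus 3 SD, cut at about 22% in these data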;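 further: 0% = DMSO only wells and the 100% control is not disclosed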
TLR9-MyD88 conf: TLR9-MyD88 interaction inhibition, confirmation; shares compounds with TLR9-MyD88 inh; CHO TLR9/MyD88 BLA complementation, CCF4 FRET ratio; inhibition, % at 4.98 µM; 51% of 680 active; AID 540250;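 active means mean inhibition across three repeats above about 21% taken from the earlier screen, limit read from the data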;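 further: blue over green emission ratio reports constitutive TLR9 MyD88 association via BLA complementation; 0% = DMSO vehicle wells and 100% = clavulanate BLA inhibitor wells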
BLA counter-1: counter-screen for TLR9-MyD88 inhibitors: non-selective beta-lactamase inhibitors; shares compounds with TLR9-MyD88 inh; CHO-BLA cells, CCF4 FRET ratio, BLA reporter; inhibition, % at 4.98 µM; 7% of 680 active; AID 540251;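 active means mean inhibition above a 50% cutoff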;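 further: counterscreen of TLR9-MyD88 hits on CMV-driven BLA in CHO-K1 cells; 0% = DMSO alone and 100% = clavulanate blocking BLA; higher means less blue over green ratio so more BLA blockade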
TLR9 CHO tox: counter-screen for TLR9-MyD88 inhibitors: cytotoxicity in CHO cells; 39% of 680 active; AID 588336; luminescence; shares compounds with TLR9-MyD88 inh; inhibition, % at 4.98 µM; in the data active means inhibition above about 11%
ABHD5 PLIN5 conf: ABHD5-PLIN5 interaction inhibition, confirmed; biochemical ABHD5-PLIN5 interaction, luminescence; AID 651612; 67% of 2,200 active; inhibition, % at 4 µM; shares compounds with ABHD5-PLIN5 inh; in the data active means inhibition above about 23%;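 further: 0% = DMSO vehicle wells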
HNF4 counter: counter-screen for ABHD5-PLIN5 inhibitors: HNF4 split-luciferase; shares compounds with ABHD5-PLIN5 inh; HNF4 dimerization, luminescence, biochemical; inhibition, % at 4 µM; 77% of 2,200 active; AID 651674;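 active means mean inhibition across replicate wells exceeding the computed hit threshold, cut at about 13% in these data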;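 further: light from luciferase halves that rejoin when HNF4 fusion proteins dimerize; 0% = DMSO only wells and the 100% control is not given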
NOD2 RIPK2 conf: confirmation of human NOD2-RIPK2 interaction inhibitors. shares compounds with NOD2 RIPK2 PPI. CHO cells, NOD2-RIPK2 BLA complementation, CCF4 FRET. inhibition, % at 4.98 µM. 70% of 1,200 active. AID 624370;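 active means mean inhibition across replicates above a set limit taken from the earlier primary screen, cut at about 21% in these data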;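 further: 0% = DMSO-only wells and the high end = clavulanate BLA-blocked wells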
BLA counter-2: hits BLA reporter in NOD2-RIPK2 inhibitor counterscreen; shares compounds with NOD2 RIPK2 PPI; CHO BLA reporter, CCF4 FRET ratio; inhibition, % at 4.98 µM; 57% of 1,200 active;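 active means mean inhibition above the low-control mean inhibition plus three low-control SD, cut at about 11% in these data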;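 further: 0% = DMSO only wells and 100% = clavulanate high control wells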
* hit, by the source's call; · = no result shown.

SMILES	TLR4 MyD88 comp	TLR9-MyD88 inh	NOD2 RIPK2 PPI	ABHD5-PLIN5 inh	TLR9-MyD88 conf	BLA counter-1	TLR9 CHO tox	NOD2 RIPK2 conf	BLA counter-2	others
CCN(c1ccccc1)S(=O)(=O)c1ccc(NC(=O)c2nc(S(C)(=O)=O)ncc2Cl)cc1	·	61*	97*	78*	59*	39	100*	98*	49*	ABHD5 PLIN5 conf=89*;HNF4 counter=104*
CCCCNC(=O)COC(=O)c1c2c(nc3ccccc13)/C(=C\c1cccs1)CC2	·	45*	55*	-3	47*	56*	8	66*	76*
Oc1c(CN2CCOCC2)cc(-c2ccccc2)cc1CN1CCOCC1	-4	13	3	2	·	·	·	·	·
CC(C)(C)OC(=O)NCC(=O)Oc1cc2oc(=O)cc(-c3ccccc3)c2cc1Cl	21	47*	36*	-11	16	21	-1	43*	48*
NC(=O)/C(=N\OC(=O)c1ccco1)c1nc(-c2ccc(Br)cc2)cs1	19	36*	21*	-6	20	20	8	43*	22*
CC[C@@]1(O)C(=O)OCc2c1cc1n(c2=O)Cc2cc3c(CN(C)C)c(O)ccc3nc2-1	·	54*	72*	5	49*	52*	60*	81*	78*
COc1ccc(C2=CC(c3sccc3C)n3nnnc3N2)cc1 (stereo not drawn)	4	-9	1	1	·	·	·	·	·
COc1ccc(NS(=O)(=O)c2cccc(C(=O)NCC(c3cccs3)N3CCOCC3)c2)cc1 (stereo not drawn)	·	-5	-12	8	·	·	·	·	·
COc1ccc(CC2=CC(=O)c3ccccc3C2=O)cc1	·	24*	63*	85*	8	-8	84*	48*	-9	ABHD5 PLIN5 conf=100*;HNF4 counter=108*
Cc1ccc(C2C=C(c3ccc4c(c3)OCO4)Nc3ncnn32)cc1 (stereo not drawn)	-5	31*	42*	1	11	13	3	34*	42*
O=Nc1c(O)n(Cc2c(Cl)cccc2Cl)c2ccccc12	-3	35*	29*	-14	14	24	6	36*	42*
CCN(CC)C(=O)CSc1nc(-c2cccs2)cc(-c2cccs2)c1C#N	14	-7	-7	10	·	·	·	·	·
CC(=O)Oc1cccc(N2C(=O)c3cccc4c([N+](=O)[O-])ccc(c34)C2=O)c1	·	42*	45*	2	47*	42	94*	63*	67*
Cc1ccc(-c2nc3cnccn3c2Nc2c(C)cccc2C)o1	17	29*	49*	38*	14	18	9	36*	41*	ABHD5 PLIN5 conf=30*;HNF4 counter=94*
CCS(=O)(=O)c1ncc(Cl)c(C(=O)Nc2ccc(S(=O)(=O)N(C)c3ccccc3)cc2)n1	·	55*	99*	78*	54*	50*	100*	96*	54*	ABHD5 PLIN5 conf=92*;HNF4 counter=99*
CCCCC1C(=O)N(c2ccccc2)N(c2ccc(O)cc2)C1=O (stereo not drawn)	·	29*	68*	97*	6	-1	82*	29*	4	ABHD5 PLIN5 conf=82*;HNF4 counter=100*
c1cc(SC2CCCCC2)cc(-c2nc3cnccn3c2NC2CCCCC2)c1	·	33*	33*	-18	33*	35	-2	52*	66*
Cn1cnc(S(=O)(=O)N2CCCCC2c2cc(C(=O)NCc3ccc(F)cc3)no2)c1 (stereo not drawn)	·	·	-3	2	·	·	·	·	·
C=CCn1c(=NC(=O)CC)n(C)c2ccccc21	-10	-17	-4	8	·	·	·	·	·
